According to the supplement of paper PMC10849652:
About 7,900 targets were measured; listed, in parts, are those with a hit and a random draw of the rest. About 0.6% of all pairs of compound and target were hits. A number with no mark means an inactive call.

What was measured:
Assay in all cases: log2 fold change, soluble protein after heating vs DMSO (PISA); higher = thermal stabilisation; K562 cells, 10 uM, 30 min; active = over 0.2 and 3.5 SD of the protein, either way, in both replicates (recomputed)
ibrutinib = compound: C=CC(=O)N1CCC[C@@H](n2nc(-c3ccc(Oc4ccccc4)cc3)c3c(N)ncnc32)C1 [ibrutinib]
Method in brief: (§1)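 Quantification of soluble protein used TMTpro 16plex LC-MS/MS, with channel sums equalised. Samples were the supernatant after 21,000xg for 90 min of pooled aliquots from K562 cells (2×10^6 cells/mL) treated with 10 μM compound for 30 min, heated for 3 min over 48°C-58°C, and extracted in PBS with 0.5% NP-40 at 4°C. Values, from duplicates, describe thermal stability against control samples on a log2 fold-change scale.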

[1] = compound: CC(=O)c1cnc2ccc(-c3cc(Cl)c(O)c(Cl)c3)nc2c1N[C@H]1CC[C@H](CN(C)C)CC1
Method in brief: as §1

ralimetinib = compound: CC(C)(C)Cn1c(N)nc2ccc(-c3[nH]c(C(C)(C)C)nc3-c3ccc(F)cc3)nc21 [ralimetinib]
Method in brief: as §1

[2] = compound: CC(C)C[C@@H](C=O)NC(=O)[C@H](CC(C)C)NC(=O)[C@H](CC(C)C)NC(=O)OCc1ccccc1
Method in brief: as §1

[3] = compound: CC1=C(C2=C(C=C1)C(=O)C3=CC=CC=C3N2CCCN)C
Method in brief: as §1

[4] = compound: CC1=C(C=C(C=C1)NC(=O)C2=CC(=CC=C2)N(C)C)NC(=O)C3=CC=C(C=C3)O
Method in brief: as §1

[5] = compound: CC1=CC=C(C=C1)SC2=C3C=C(SC3=CN=C2)C(=O)N
Method in brief: as §1

vemurafenib = compound: CCCS(=O)(=O)Nc1ccc(F)c(C(=O)c2c[nH]c3ncc(-c4ccc(Cl)cc4)cc23)c1F [vemurafenib]
Method in brief: as §1

[6] = compound: CCCS(=O)(=O)Nc1ccc(F)c(C(=O)c2c[nH]c3ncc(Cl)cc23)c1F
Method in brief: as §1

[7] = compound: CCCc1cc(C)[nH]c(=O)c1CNC(=O)c1cc(-c2ccnc(N3CCN(C)CC3)c2)cc2c1cnn2C(C)C
Method in brief: as §1

barasertib = compound: CCN(CCCOc1ccc2c(Nc3cc(CC(=O)Nc4cccc(F)c4)[nH]n3)ncnc2c1)CCOP(=O)(O)O [barasertib]
Method in brief: as §1

IRAK-1-4 Inhibitor I = compound: C1COCCN1CCN2C3=CC=CC=C3N=C2NC(=O)C4=CC(=CC=C4)[N+](=O)[O-] [IRAK-1-4 Inhibitor I]
Method in brief: as §1

[8] = compound: CC(C)(O)CC(=O)NCCn1ccc2ncnc(Nc3ccc(Oc4cccc(C(F)(F)F)c4)c(Cl)c3)c21
Method in brief: as §1

pinometostat = compound: CC(C)N(C[C@H]1O[C@@H](n2cnc3c(N)ncnc32)[C@H](O)[C@@H]1O)[C@H]1C[C@@H](CCc2nc3cc(C(C)(C)C)ccc3[nH]2)C1 [pinometostat]
Method in brief: as §1

[9] = compound: CC1=NC(=CC=C1)C2=C(N=C(N2)C(C)(C)C)C3=CC4=NC=CN=C4C=C3
Method in brief: as §1

Nexturastat A = compound: CCCCN(Cc1ccc(C(=O)NO)cc1)C(=O)Nc1ccccc1 [Nexturastat A]
Method in brief: as §1

[10] = compound: CC1=C(C(CC(=O)N1)C2=CC=C(C=C2)C(F)(F)F)C(=O)NC3=C(C=C4C(=C3)C=NN4)F
Method in brief: as §1

[11] = compound: CC1=C(C=C(C=C1)NC(=O)C2=CC(=CC=C2)C(C)(C)C#N)NC3=CC4=C(C=C3)N=CN(C4=O)C
Method in brief: as §1

[12] = compound: CC(C)C1=C2N=C(C=C(N2N=C1)NCC3=CC=CC=C3)NCCCCCCN
Method in brief: as §1

givinostat = compound: CCN(CC)Cc1ccc2cc(COC(=O)Nc3ccc(C(=O)NO)cc3)ccc2c1 [givinostat]
Method in brief: as §1

UniProt P60484, sequence (P60484 whole entry, looked up): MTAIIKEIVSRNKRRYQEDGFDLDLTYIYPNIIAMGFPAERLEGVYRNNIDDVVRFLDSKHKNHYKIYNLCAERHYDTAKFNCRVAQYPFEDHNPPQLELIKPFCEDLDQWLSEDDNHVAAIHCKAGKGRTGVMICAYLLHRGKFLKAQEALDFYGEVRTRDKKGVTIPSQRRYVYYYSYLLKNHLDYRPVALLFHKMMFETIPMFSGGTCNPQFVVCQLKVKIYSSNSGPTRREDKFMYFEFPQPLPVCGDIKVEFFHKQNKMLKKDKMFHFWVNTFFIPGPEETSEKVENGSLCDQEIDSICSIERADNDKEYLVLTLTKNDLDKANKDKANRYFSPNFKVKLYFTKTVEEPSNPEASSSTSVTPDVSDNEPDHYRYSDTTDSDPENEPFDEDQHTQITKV
UniProt Q9NUJ7, sequence (Q9NUJ7 whole entry, looked up): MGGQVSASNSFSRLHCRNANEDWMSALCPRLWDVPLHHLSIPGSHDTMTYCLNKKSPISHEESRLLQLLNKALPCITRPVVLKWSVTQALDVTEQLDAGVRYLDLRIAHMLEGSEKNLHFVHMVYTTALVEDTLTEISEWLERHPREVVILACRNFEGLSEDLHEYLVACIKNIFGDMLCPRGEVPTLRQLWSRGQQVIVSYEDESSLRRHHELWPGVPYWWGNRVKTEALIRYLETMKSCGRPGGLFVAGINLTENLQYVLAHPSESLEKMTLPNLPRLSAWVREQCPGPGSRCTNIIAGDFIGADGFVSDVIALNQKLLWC
UniProt Q5JVF3, sequence (Q5JVF3 whole entry, looked up): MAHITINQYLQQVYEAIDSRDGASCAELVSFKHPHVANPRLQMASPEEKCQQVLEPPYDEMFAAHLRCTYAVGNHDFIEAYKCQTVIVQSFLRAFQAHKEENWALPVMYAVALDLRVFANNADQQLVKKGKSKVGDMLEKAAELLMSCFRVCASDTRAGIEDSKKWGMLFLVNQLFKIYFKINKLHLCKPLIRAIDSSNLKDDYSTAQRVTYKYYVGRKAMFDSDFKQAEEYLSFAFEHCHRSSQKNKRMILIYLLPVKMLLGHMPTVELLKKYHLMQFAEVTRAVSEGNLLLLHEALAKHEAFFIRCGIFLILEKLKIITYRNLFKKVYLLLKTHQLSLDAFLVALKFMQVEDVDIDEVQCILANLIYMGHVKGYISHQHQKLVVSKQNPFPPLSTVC
UniProt P14618, sequence (P14618 whole entry, looked up): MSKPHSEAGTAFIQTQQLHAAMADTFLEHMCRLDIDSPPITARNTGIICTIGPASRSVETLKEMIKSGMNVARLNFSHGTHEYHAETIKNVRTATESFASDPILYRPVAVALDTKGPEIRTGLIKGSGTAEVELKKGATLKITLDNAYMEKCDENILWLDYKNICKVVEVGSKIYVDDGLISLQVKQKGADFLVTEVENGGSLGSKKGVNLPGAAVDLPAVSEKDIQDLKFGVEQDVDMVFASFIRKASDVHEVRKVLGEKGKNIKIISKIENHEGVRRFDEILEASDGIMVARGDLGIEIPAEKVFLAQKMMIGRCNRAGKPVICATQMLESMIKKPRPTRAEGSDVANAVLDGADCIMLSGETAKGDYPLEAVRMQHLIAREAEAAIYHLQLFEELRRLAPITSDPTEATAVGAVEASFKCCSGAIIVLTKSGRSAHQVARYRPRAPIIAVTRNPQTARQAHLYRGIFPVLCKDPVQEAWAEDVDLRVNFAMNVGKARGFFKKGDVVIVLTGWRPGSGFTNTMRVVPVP
UniProt Q9NYI0, sequence (Q9NYI0 whole entry, looked up): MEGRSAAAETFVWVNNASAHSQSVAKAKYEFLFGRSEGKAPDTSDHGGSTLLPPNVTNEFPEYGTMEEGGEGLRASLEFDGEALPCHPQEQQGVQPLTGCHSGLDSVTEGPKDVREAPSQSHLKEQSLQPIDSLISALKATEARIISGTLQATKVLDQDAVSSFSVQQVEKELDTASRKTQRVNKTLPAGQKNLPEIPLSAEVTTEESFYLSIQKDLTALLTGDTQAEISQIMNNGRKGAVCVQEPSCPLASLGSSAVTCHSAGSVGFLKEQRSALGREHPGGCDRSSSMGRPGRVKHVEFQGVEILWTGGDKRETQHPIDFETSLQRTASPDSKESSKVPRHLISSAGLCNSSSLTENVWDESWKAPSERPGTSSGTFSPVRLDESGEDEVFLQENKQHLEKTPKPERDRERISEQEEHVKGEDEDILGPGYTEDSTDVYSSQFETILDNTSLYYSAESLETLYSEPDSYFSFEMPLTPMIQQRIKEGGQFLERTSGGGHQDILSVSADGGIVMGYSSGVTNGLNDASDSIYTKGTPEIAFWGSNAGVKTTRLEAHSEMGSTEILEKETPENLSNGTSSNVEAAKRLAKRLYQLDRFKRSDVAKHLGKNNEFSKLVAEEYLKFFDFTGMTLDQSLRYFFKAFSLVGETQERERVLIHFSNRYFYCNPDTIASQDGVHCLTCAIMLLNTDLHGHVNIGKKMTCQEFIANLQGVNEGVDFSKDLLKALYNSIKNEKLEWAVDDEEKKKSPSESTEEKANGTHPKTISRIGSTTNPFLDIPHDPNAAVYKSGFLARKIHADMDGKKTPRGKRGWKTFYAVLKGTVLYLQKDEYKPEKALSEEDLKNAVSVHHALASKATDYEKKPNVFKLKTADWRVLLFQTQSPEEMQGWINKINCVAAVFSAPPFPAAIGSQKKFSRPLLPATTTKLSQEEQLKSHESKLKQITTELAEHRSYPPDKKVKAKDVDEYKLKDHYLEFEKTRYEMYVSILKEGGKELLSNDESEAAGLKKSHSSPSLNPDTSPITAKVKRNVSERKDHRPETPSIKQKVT
UniProt Q8NDX5, sequence (Q8NDX5 whole entry, looked up): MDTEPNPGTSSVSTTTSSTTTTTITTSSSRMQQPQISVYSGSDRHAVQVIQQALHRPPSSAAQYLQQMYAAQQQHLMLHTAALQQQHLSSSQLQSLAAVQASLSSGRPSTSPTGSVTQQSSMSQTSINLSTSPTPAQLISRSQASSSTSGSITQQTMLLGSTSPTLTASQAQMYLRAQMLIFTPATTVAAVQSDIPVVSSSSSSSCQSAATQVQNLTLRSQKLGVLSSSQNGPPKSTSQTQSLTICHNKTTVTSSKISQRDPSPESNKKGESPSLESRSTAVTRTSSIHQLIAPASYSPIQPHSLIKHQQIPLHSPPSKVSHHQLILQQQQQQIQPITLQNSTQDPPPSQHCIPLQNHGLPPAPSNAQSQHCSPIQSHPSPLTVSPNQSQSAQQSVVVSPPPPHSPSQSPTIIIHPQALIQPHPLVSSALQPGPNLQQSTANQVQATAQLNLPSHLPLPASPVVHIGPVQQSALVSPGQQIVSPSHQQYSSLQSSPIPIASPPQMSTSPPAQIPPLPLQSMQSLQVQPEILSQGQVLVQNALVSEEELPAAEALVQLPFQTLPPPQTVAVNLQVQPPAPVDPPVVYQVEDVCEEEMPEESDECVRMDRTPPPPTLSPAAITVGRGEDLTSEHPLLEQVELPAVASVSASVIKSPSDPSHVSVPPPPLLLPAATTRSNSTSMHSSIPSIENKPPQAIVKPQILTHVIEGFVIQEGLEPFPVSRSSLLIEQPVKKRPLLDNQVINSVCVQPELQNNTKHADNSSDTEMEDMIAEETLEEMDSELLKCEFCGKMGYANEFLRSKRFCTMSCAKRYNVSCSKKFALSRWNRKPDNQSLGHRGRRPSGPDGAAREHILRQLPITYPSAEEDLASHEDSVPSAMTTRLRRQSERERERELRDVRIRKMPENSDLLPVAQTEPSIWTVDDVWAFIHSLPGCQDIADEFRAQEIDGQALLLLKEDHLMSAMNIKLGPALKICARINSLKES
UniProt O60237, sequence (O60237 whole entry, looked up): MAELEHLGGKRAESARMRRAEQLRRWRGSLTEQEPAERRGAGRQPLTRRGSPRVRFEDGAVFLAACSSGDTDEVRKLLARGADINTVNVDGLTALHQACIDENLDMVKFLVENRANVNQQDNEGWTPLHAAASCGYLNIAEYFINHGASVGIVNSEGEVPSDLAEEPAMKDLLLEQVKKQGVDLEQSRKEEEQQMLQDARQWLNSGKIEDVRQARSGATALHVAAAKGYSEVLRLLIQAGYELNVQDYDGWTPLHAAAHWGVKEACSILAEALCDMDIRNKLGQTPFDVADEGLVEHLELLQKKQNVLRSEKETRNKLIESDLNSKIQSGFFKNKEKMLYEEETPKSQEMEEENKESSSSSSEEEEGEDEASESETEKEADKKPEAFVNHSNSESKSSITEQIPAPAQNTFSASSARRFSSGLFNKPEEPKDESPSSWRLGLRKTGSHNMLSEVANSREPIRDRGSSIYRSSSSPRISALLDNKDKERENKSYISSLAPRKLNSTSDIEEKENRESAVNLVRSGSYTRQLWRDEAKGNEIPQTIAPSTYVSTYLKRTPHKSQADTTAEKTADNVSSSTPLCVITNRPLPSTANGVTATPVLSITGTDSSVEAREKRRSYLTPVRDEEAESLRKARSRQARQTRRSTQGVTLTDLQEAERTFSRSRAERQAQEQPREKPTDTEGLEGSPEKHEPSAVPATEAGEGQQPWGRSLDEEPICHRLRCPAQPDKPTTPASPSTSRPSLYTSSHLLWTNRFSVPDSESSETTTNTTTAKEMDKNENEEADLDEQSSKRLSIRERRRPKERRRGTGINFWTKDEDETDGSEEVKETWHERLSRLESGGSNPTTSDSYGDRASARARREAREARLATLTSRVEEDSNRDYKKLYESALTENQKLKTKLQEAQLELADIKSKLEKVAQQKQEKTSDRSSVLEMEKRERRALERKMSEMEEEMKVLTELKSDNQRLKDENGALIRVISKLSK
UniProt O43924, sequence (O43924 whole entry, looked up): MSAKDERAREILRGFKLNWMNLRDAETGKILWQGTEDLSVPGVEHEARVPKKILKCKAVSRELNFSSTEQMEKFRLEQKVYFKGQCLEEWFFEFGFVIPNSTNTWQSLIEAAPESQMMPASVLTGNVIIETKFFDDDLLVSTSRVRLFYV

| Target | log2 fold change (ibrutinib) | log2 fold change [1] | log2 fold change (ralimetinib) | log2 fold change [2] | log2 fold change [3] | log2 fold change [4] | log2 fold change [5] | log2 fold change (vemurafenib) | log2 fold change [6] | log2 fold change [7] | log2 fold change (barasertib) | log2 fold change (IRAK-1-4 Inhibitor I) | log2 fold change [8] | log2 fold change (pinometostat) | log2 fold change [9] | log2 fold change (Nexturastat A) | log2 fold change [10] | log2 fold change [11] | log2 fold change [12] | log2 fold change (givinostat) |
| --- | --- | --- | --- | --- | --- | --- | --- | --- | --- | --- | --- | --- | --- | --- | --- | --- | --- | --- | --- | --- |
| PUF60 isoform 2 (UniProt Q9UHX1) | 0.035 | -0.329 | 0.25 | -0.203 | -0.052 | 0.04 | 0.199 | 0.135 | 0.35 | 0.123 | 0.095 | – | – | – | – | – | – | – | – | – |
| PIAS4 (UniProt Q8N2W9) | – | – | -0.005 | 0.035 | -0.275 | -0.137 | -0.101 | – | 0.07 | 1.31 | – | -0.111 | -0.781 (active) | 0.037 | 0.222 | 0.353 | – | – | – | – |
| PKM isoform 2 (UniProt P14618) | – | 0 | 0.054 | 0.023 | 0.034 | -0.082 | 0.049 | 0.088 | 0.094 | 0.056 | -0.005 | -0.018 | -0.561 (active) | 0.08 | 0.033 | 0.267 | -0.068 | -0.13 | – | – |
| PPP1R12B isoform 6 (UniProt O60237) | 0.075 | – | – | – | – | – | – | – | – | – | 0.108 | – | – | – | – | – | -0.346 (active) | – | -0.074 | 0.252 |
| PLCXD1 (UniProt Q9NUJ7) | 0.021 | – | 0.113 | 0.175 | – | 0.05 | – | – | – | – | -0.003 | – | – | – | – | – | – | – | – | – |
| PHC3 isoform 7 (UniProt Q8NDX5) | -0.159 | – | – | – | – | – | 0.088 | – | 0.096 | 0.116 | 0 | -0.377 | -0.25 | -0.11 | 0.266 | -0.43 | 0.021 | 0.102 | -0.219 | 0.17 |
| PSMA3 (UniProt G3V4X5) | -0.065 | – | -0.114 | 0.733 (active) | – | -0.046 | -0.117 | -0.012 | 0.013 | – | 0.103 | -0.451 | – | -0.001 | 0.184 | – | – | – | – | – |
| PSD3 (UniProt Q9NYI0) | – | -0.024 | -0.026 | -0.055 | – | -0.059 | -0.01 | -0.019 | 0.049 | 0.025 | – | 0.014 | – | -0.037 | 0.023 | – | -0.016 | – | – | – |
| POGZ (UniProt Q7Z3K3) | – | -0.183 | 0.083 | 0.038 | -0.826 (active) | -0.025 | 0.028 | 0.122 | -0.024 | – | – | -0.133 | -0.035 | -0.05 | 0.008 | -0.127 | – | 0.037 | 0.066 | -0.142 |
| PDE4DIP (UniProt E9PS60) | – | – | – | – | – | – | – | -0.214 | – | – | – | -0.183 | – | 0.178 | 0.013 | – | – | – | 0.171 | 0.016 |
| PDE6D (UniProt O43924) | 0.086 | -0.051 | – | – | -0.01 | – | – | -0.022 | – | -0.028 | 0.002 | 0.037 | 0.003 | 0.017 | -0.117 | 0.15 | -0.016 | -0.081 | 0.164 | -0.052 |
| PCID2 (UniProt Q5JVF3) | -0.015 | – | 0.007 | -0.02 | 0.06 | -0.026 | -0.066 | 0.069 | 0.202 | 0.071 | -0.016 | -0.008 | 0.063 | 0.037 | 0.033 | 0.153 | 0.035 | 0.024 | -0.428 (active) | 0.114 |
| PRKD2 (UniProt M0R346) | -0.096 | – | – | – | – | – | – | – | – | – | -0.337 | – | -0.273 | – | – | 0.236 | – | -0.011 | – | – |
| PTEN isoform 2 (UniProt P60484) | – | – | 0.062 | 0.083 | – | -0.035 | 0.13 | – | -0.016 | – | – | -0.227 | – | -0.006 | 0.064 | – | – | – | -0.629 (active) | -0.086 |
